This is an account of results in PubChem BioAssay (NCI).

About 83,000 compounds went through this panel and 20% of them were active in at least one assay; those are over-represented in the sample as a whole.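 A percent growth of 40 corresponds to 60% growth inhibition; 0 means no net growth; -100 means all cells died. Active threshold: below 10.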 Unmarked numbers belong to inactive results. Activity calls are given as the source filed them.

Among the test systems are NCI-H23 lung; NCI-H226 lung; NCI-H322M lung; HOP-62 NSCLC; NCI-H460 lung; HOP-92 NSCLC; NCI-H522 lung; A549/ATCC NSCLC; 786-0 renal; COLO 205 colon.
What all share (assay): NCI-60 one-dose screen, 48 h (100 = growth as untreated, 0 = no growth, -100 = all killed)
Details in all cases: 10 µM unless noted

Consider `CC(C)(c1ccc(OCC(O)CNCc2ccco2)cc1)c1ccc(OCC(O)CNCc2ccco2)cc1` (stereo not given), for which the growth in the test with NCI-H23 lung was 93.4%; in the test on NCI-H226 lung it was 94.6%; in the test with NCI-H322M lung, 99.4%; in the test on HOP-62 NSCLC, 82.2%; with NCI-H460 lung, 98%; in the test with HOP-92 NSCLC, 57.4%. For the same compound, the growth with NCI-H522 lung was 86%; with A549/ATCC NSCLC, 81.2%; with 786-0 renal, 70.8%; in the test with COLO 205 colon, 85.5%.

Turning to `Nc1nc(-c2cc3c(cc2Cl)NC(=O)/C3=C/c2ccccc2)cs1`, the growth in the test on NCI-H23 lung is 56.5%; in the test on NCI-H226 lung, 71.8%; in the test on NCI-H322M lung, 70.1%; with HOP-62 NSCLC it was 78.6%; in the test on NCI-H460 lung it was 56.8%; with HOP-92 NSCLC it was 81.2%. The growth was 27.5% in the test on NCI-H522 lung, 61.5% with A549/ATCC NSCLC, 83.9% in the test on 786-0 renal and 81.3% with COLO 205 colon.

With `CC(C)(C)NCC(O)COc1c(Br)c(Br)c(Br)c2c1OC(C)(C)C2` (stereo not given), the growth in the test on NCI-H23 lung is -0.995% (active); with NCI-H226 lung it was 42.5%; in the test with NCI-H322M lung, -19.3% (active); in the test on HOP-62 NSCLC, -84.9% (active); in the test with NCI-H460 lung, -63.7% (active); with HOP-92 NSCLC it was -57.7% (active). Moreover, the growth with NCI-H522 lung is -76.8% (active); in the test with A549/ATCC NSCLC it was -71.9% (active); in the test on 786-0 renal, -91.6% (active); with COLO 205 colon, -58.3% (active).

Take `Oc1ccc(O)c(-[n+]2ccccc2)c1`: the growth with NCI-H23 lung was 99.4%; in the test on NCI-H226 lung it was 93%; in the test on NCI-H322M lung it was 109%; in the test with HOP-62 NSCLC, 94.2%; in the test with NCI-H460 lung it was 105%; in the test on HOP-92 NSCLC it was 92.6%. Besides, the growth in the test with NCI-H522 lung is 82.7%; in the test with A549/ATCC NSCLC, 83.8%; with 786-0 renal, 95.3%; in the test with COLO 205 colon, 112%.

As to `CCCC(=O)Oc1ccc(/C(=C(\C)c2ccc(OC)cc2)c2ccc(OCCN3CCCCC3)cc2)cc1`, the growth was 79.3% in the test with NCI-H23 lung; 83.5% in the test on NCI-H226 lung; 89.7% with NCI-H322M lung; 86.1% in the test on HOP-62 NSCLC; 87.1% with NCI-H460 lung; 69% in the test with HOP-92 NSCLC. Also, the growth with NCI-H522 lung was 78.9%; in the test with A549/ATCC NSCLC, 76.8%; with 786-0 renal it was 67.1%; with COLO 205 colon it was 67.6%.

In the case of `CN1C(=O)C2(NN=C(c3cccc4ccccc34)S2)c2ccccc21` (stereo not given), the growth was 50.4% in the test with NCI-H23 lung; 46.1% in the test on NCI-H226 lung; 44.4% in the test with NCI-H322M lung; 13.9% with HOP-62 NSCLC; 14.6% in the test on NCI-H460 lung; -1.68% (active) with HOP-92 NSCLC. Moreover, the growth in the test with NCI-H522 lung is 41.1%; with A549/ATCC NSCLC it was 9.72% (active); in the test on 786-0 renal, 33.5%; with COLO 205 colon, 23.5%.

With `O=C(NCCNc1nccc(-c2c(-c3cccc(O)c3)nc3sccn23)n1)c1ccc(N2CCOCC2)c(C(F)(F)F)c1`, the growth in the test with NCI-H23 lung is 85.4%; in the test with NCI-H226 lung, 69.5%; in the test with NCI-H322M lung, 102%; in the test with HOP-62 NSCLC it was 96.7%; in the test with NCI-H460 lung, 66.9%; in the test with HOP-92 NSCLC, 38.9%. Further, the growth in the test on NCI-H522 lung was 74.4%; in the test on A549/ATCC NSCLC it was 64.1%; in the test on 786-0 renal, 60.1%; in the test on COLO 205 colon, 43.4%.

As to `CCc1c2cc(Cl)ccc2n2cc(Cc3ccccc3)[nH]c(=O)c12`, the growth in the test on NCI-H23 lung is 94.3%; in the test with NCI-H226 lung it was 100%; in the test with NCI-H322M lung it was 83.7%; in the test on HOP-62 NSCLC, 103%; with NCI-H460 lung, 90.9%; in the test on HOP-92 NSCLC, 96%. The growth in the test on NCI-H522 lung is 104%; with A549/ATCC NSCLC it was 106%; in the test on 786-0 renal it was 109%; with COLO 205 colon, 97.5%.

As to `COc1cc(NC(C)CCCN2C(=O)c3ccccc3C2=O)c2nc(C)ccc2c1OC` (stereo not given), the growth was 87.9% with NCI-H23 lung; 96.4% with NCI-H226 lung; 76.2% with NCI-H322M lung; 95.1% with HOP-62 NSCLC; 103% in the test with NCI-H460 lung; 53.5% in the test with HOP-92 NSCLC. In addition, the growth was 82% in the test with NCI-H522 lung, 94.8% in the test on A549/ATCC NSCLC, 97.5% with 786-0 renal and 99.3% in the test with COLO 205 colon.

On to `COc1cc(NC(C)CCCN2C(=O)c3ccccc3C2=O)c2ncccc2c1OC` (stereo not given), for which the growth is 91.6% with NCI-H23 lung; 98.2% in the test on NCI-H226 lung; 79.5% in the test on NCI-H322M lung; 80.7% in the test on HOP-62 NSCLC; 103% in the test on NCI-H460 lung; 45.4% in the test with HOP-92 NSCLC. Further, the growth was 70.8% in the test on NCI-H522 lung, 100% in the test with A549/ATCC NSCLC, 91.1% with 786-0 renal and 101% with COLO 205 colon.
